# Laboratory results taken from PubChem BioAssay (NCI).
# The panel holds about 83,000 compounds, 20% with a hit somewhere; the sample as a whole holds those more often.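 Cell lines were cultured in 96-well plates, exposed to a single compound concentration, and assessed for percent growth 48 hours later.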 Values without a mark were called inactive. Calls of active or inactive are those of the source. The calls were made as follows: active = growth percent below 10; inactive = the rest.
# Legend:
# Experiment in all cases: NCI-60 one-dose screen, 48 h (100 = growth as untreated, 0 = no growth, -100 = all killed)
# Details in all cases: 10 µM unless noted
# [1] = test system: T-47D breast
# [2] = test system: BT-549 breast
# [3] = test system: MDA-MB-435 melanoma
# [4] = test system: SW-620 colon
# [5] = test system: MCF7 breast
# [6] = test system: HCT-116 colon
# [7] = test system: KM12 colon
# [8] = test system: HCC-2998 colon
SMILES,growth [1],growth [2],growth [3],growth [4],growth [5],growth [6],growth [7],growth [8]
COc1ccc(-c2cc(-c3ccc(Nc4nc(Nc5ccccc5)nc(Nc5ccc(Cl)cc5)n4)cc3)nc(N)c2C#N)cc1,-32% (active),-50.6% (active),-58.5% (active),-45.6% (active),-32.7% (active),-88.5% (active),-12.5% (active),
Cc1cc(C)on1,94.4%,,99.5%,110%,96.6%,110%,,94.5%
N=c1ccn2c(n1)OC1C(O)C(CO)OC12 (stereo not given),61%,44.9%,46.8%,41.5%,14.9%,18.3%,50.6%,
CN(C)CCC(O)(Cc1ccccc1)c1ccccc1 (stereo not given),96.4%,,91.8%,114%,110%,103%,,87%
CCCc1cc(=O)oc2c3c(c4c(c12)OC(C)(C)C=C4)O[C@@H](C)[C@H](C)C3=O,41.5%,68.7%,96.2%,71.6%,56.4%,35.8%,70.4%,
CC1=NN(c2cccc(Cl)c2)C(=O)/C1=C\c1cn(CC(O)CN2CCCCC2)c2ccccc12 (stereo not given),83.3%,96.1%,1.51% (active),7.47% (active),41.1%,10.2%,29.7%,
CN=C1C=CC(=C(c2ccc(N(C)C)cc2)c2ccc(N(C)C)cc2)C=C1,3.04% (active),-34.3% (active),-51% (active),3.29% (active),,-7.21% (active),-76.2% (active),-31% (active)
CC1(C)CC(=O)c2c(ccc(C(=O)C[C@H](N)CO)c2N)O1,53.8%,25%,52.3%,7.48% (active),13.3%,,16%,9.33% (active)
CSc1ncc(C)c(Nc2ccc(Cl)cc2)n1,119%,87.1%,106%,102%,,94.2%,100%,113%
CC(C)(C)OC(=O)N1Cc2cc3ccccc3nc2C1CO (stereo not given),103%,85%,88.1%,94.5%,90.7%,98.4%,106%,
COc1cc2c(cc1OC)-c1ccc3cc4c(cc3c1N(CCCN1CCCCC1)C2)OCO4,59.2%,40.7%,69.6%,38%,46.3%,24.6%,48.5%,80.9%
CC(=O)C(C(C)=O)c1nc2sc3cc(Cl)ccc3n2c(=N)c1C#N,75.8%,,111%,95.9%,57.9%,87.5%,82.4%,106%
C[C@]12CCC(=O)C[C@H]1CC[C@@H]1[C@@H]2CC[C@@]2(C)[C@H]1CC[C@]2(O)C(=O)CO,99.5%,105%,102%,108%,91.1%,110%,110%,
COc1ccc2cc(-c3ccc(C(=O)NN)c(C)n3)ccc2c1,79.5%,88.9%,99.9%,107%,90.4%,93.7%,103%,99.6%
COc1cc(/C=C/C(=O)c2ccc(Nc3nc(Nc4ccccc4)nc(Nc4ccc(Cl)cc4)n3)cc2)cc(OC)c1OC,28.3%,50.9%,58.8%,56.2%,7.84% (active),0.251% (active),46.9%,
COc1ccc(C2=NC(=O)NC2c2ccc(OC)cc2)cc1 (stereo not given),62.5%,90.6%,9.83% (active),38.7%,29.3%,47%,41.1%,
COC1(CC[C@@H](C)COC2OC(CO)C(O)C(O)C2O)O[C@H]2C[C@H]3[C@@H]4CC=C5C[C@@H](OC6OC(CO)C(OC7OC(C)C(O)C(O)C7O)C(O)C6OC6OC(C)C(O)C(O)C6O)CC[C@]5(C)[C@H]4CC[C@]3(C)[C@H]2[C@@H]1C (stereo not given in full),-4.7% (active),-84.2% (active),-61.3% (active),-96.4% (active),-85.5% (active),-86.1% (active),-82.2% (active),
CSc1nc2sc3cc(Cl)ccc3n2c(=N)c1C#N,70%,,96.9%,71.7%,49%,92.9%,19.8%,86.8%

SMILES,growth [1],growth [2],growth [3],growth [4],growth [5],growth [6],growth [7],growth [8]
COc1cccc(-c2cnco2)c1OCc1c(C)c(COc2c(OC)cccc2-c2cnco2)c(C)c(COc2c(OC)cccc2-c2cnco2)c1C,33.5%,39.2%,54.9%,75%,65.5%,,64.9%,99.3%
OC(COc1cccc2ccccc12)CN1CCN(c2ccccc2)CC1 (stereo not given),86.2%,95.3%,88.2%,102%,96.4%,86.9%,95.3%,
CN1CCN(C2=C(Cl)C(=O)c3ccccc3C2=O)CC1,80.8%,,-75% (active),98.8%,54.9%,10.2%,,86.5%
NC(=Nc1ccc(N)cc1)C(N)=Nc1ccc(N)cc1,104%,64.3%,104%,99.2%,90.4%,95.9%,108%,
OCCCCc1nccc2c1[nH]c1ccccc12,110%,57.5%,85.7%,108%,89%,101%,110%,
C=C1C(=O)O[C@H]2[C@H]1CC/C(COC(=O)/C=C\C(=O)NCc1ccc(Cn3c(=O)sn(CCCC)c3=O)cc1)=C\CC[C@@]1(C)O[C@@H]21,-39% (active),-73.3% (active),-73.9% (active),-45.5% (active),-43% (active),-77.5% (active),-59.7% (active),-80.3% (active)
CC(C)(C)N1CC(OC(N)=O)C1,93.3%,94.4%,96.5%,104%,102%,99.4%,108%,
COc1ccc(-c2cn(-c3cccc(C(=O)/C=C/c4cc(OC)c(OC)c(OC)c4)c3)c(=O)[nH]2)cc1,-9.54% (active),139%,-9.22% (active),-50.7% (active),-34.5% (active),-91.9% (active),-62.6% (active),
O=c1[nH]c(=O)n(C2CC(O)C(CO)O2)cc1CO (stereo not given),87.7%,82.1%,99%,96.6%,65.4%,91.4%,103%,
COC1=CC(c2ccc[nH]2)=N/C1=C\c1[nH]c(C)c(C(=O)OCCn2cc(CCC[C@@H]3Cc4cc(O)ccc4C4CC[C@]5(C)[C@@H](O)CC[C@H]5C43)nn2)c1C (stereo not given in full),102%,,80%,56.3%,96%,81.6%,66.9%,85.7%
O=C(Oc1ccc[nH]c1=O)c1cc([N+](=O)[O-])cc([N+](=O)[O-])c1,109%,75.6%,121%,107%,96.2%,103%,116%,
O=C1CC(c2ccc3c(c2)OCO3)Nc2cc3c(cc21)OCO3 (stereo not given),59.5%,32.7%,-34.6% (active),25.1%,13.9%,,15.2%,17.6%
CC[C@]1(O)C[C@H]2CN(CCc3c([nH]c4ccccc34)[C@@](C(=O)OC)(c3cc4c(cc3OC)N(C=O)[C@H]3[C@@](O)(C(=O)OC)[C@H](OC(C)=O)[C@]5(CC)C=CCN6CC[C@]43[C@@H]65)C2)C1,54.8%,-24.2% (active),-43.7% (active),15.5%,2.44% (active),-36.7% (active),5.78% (active),
COc1ccc(-c2nnc(-c3ccc4c(c3)nc(-c3ccccc3)n4C3CCCCC3)o2)cc1,4.1% (active),,59.6%,71.3%,33.2%,34.7%,39.9%,81.5%
CCCCCCCCCCCCCCCCCC1=NCCN1C(=O)OCCO,57.3%,113%,-21.2% (active),-76.8% (active),-45.6% (active),,21.4%,
COc1cc2c(O)n(CCCn3ccnc3)c3c4cnc5cccc(c(=O)c3c2cc1OC)c54,-6.91% (active),27.6%,51%,20.4%,10.8%,,61%,70.4%
NC(N)=N/N=C/CO,108%,96.7%,106%,106%,98.3%,94.1%,102%,119%
